Consider eleven compounds from PubChem BioAssay (NCI).

Assay in all cases: NCI-60 one-dose screen, 48 h (100 = growth as untreated, 0 = no growth, -100 = all killed)
Conditions in all cases: 10 µM unless noted

In assay [1] the test system is SR leukemia.
Assay [2] concerns RPMI-8226 leukemia.
Assay [3] deals with OVCAR-8 ovarian.
Assay [4] concerns OVCAR-5 ovarian.
Assay [5] relates to OVCAR-4 ovarian.
For assay [6], the system named is SK-OV-3 ovarian.
Assay [7] relates to IGROV1 ovarian.
The subject of assay [8] is OVCAR-3 ovarian.
The test system of assay [9] is HS 578T breast.
Assay [10] has as its system NCI/ADR-RES ovarian.
Assay [11] has as its system T-47D breast.
The subject of assay [12] is BT-549 breast.
Assay [13] relates to MDA-MB-435 melanoma.
The subject of assay [14] is SW-620 colon.
Assay [15] concerns MCF7 breast.
In assay [16] the test system is HCT-116 colon.
The test system of assay [17] is HCC-2998 colon.
In assay [18] the test system is KM12 colon.

Molecules are shown by their SMILES. Compounds without any hit were thinned out: in the full panel of roughly 83,000, 20% have a hit.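 48-hour exposure, single concentration, 96-well plates; percent growth endpoint where 0 means no net growth. Active: below 10.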 A number with no mark means an inactive call. The source made the active and inactive calls.

As for `COc1ccc(Oc2ccc(/C=C/C(=O)c3cc4ccccc4oc3=O)cc2)cc1`, the growth in assay [1] was 80.9%; in assay [2], 59.6%; in [3], 93.5%; in [4] it was 112%; in assay [5] it was 80.7%; in [6], 92.4%. The growth in assay [7] was 70.1%; in assay [8] it was 107%; in assay [9], 101%; in assay [10] it was 85.6%; in [11] it was 84.6%; in assay [12], 81%. The growth in assay [13] is 89.3%; in assay [14], 103%; in [15], 25.9%; in [16], 56.6%; in assay [17], 108%; in [18], 85.9%.

Take `O=C(Nc1cccnc1Nc1ccc(Cl)cc1)c1cn(Cc2cccc(Oc3ccccc3)c2)nn1`: the growth was 21.5% in assay [1]; 40.9% in [2]; 53.8% in assay [3]; 101% in assay [4]; 83.9% in assay [5]; 53% in assay [6]. Besides, the growth in [7] is 77.6%; in assay [8], 30.7%; in assay [9] it was 39.9%; in [10] it was 14.4%; in [11] it was 48.1%; in assay [12] it was 52.2%. Moreover, the growth in [13] is -30.2% (active); in assay [14], 36.5%; in assay [15], 19.6%; in assay [16], 23.4%; in assay [17], 63.9%; in assay [18], 31.8%.

For the compound `COc1ccc(C/C(C)=C(\c2ccc(Cl)cc2)c2ccc(OCCCN(C)C)cc2)cc1`, the growth is -31.7% (active) in [1]; -2.97% (active) in assay [2]; 86.2% in assay [3]; 70.8% in [4]; 92.9% in assay [5]; 99.1% in [6]. Also, the growth in assay [7] is 62.8%; in assay [8], 79.4%; in [9], 75.6%; in assay [10], 88.7%; in assay [11], 62.1%; in [12], 91.3%. Moreover, the growth is 82.6% in assay [13]; 60.8% in assay [14]; 16.2% in [15]; 60.3% in assay [16]; 47.1% in assay [17]; 68.6% in assay [18].

On to `CC1(C)N=C(N)N=C(N)N1c1cc(Cl)ccc1Cl`, for which the growth in assay [1] is 67%; in [2], 107%; in assay [3], 85.5%; in assay [4] it was 59.2%; in [5], 96.4%; in assay [6], 97.2%. Moreover, the growth in [7] was 68.4%; in assay [8], 115%; in [9] it was 101%; in assay [10], 67.8%; in assay [11], 95.2%; in assay [12] it was 85.2%. Besides, the growth in [13] is 108%; in assay [14], 42.2%; in assay [15], 65.7%; in assay [16], 36.8%; in [17], 94.8%; in assay [18], 94%.

In the case of `c1ccc(Nc2nc3c(s2)CCc2c[nH]cc2-3)nc1`, the growth in assay [1] is 75.8%; in [2] it was 89%; in [3], 90.7%; in [4], 108%; in assay [5], 78%; in [6] it was 83.7%. The growth in assay [7] is 86.2%; in assay [8], 74.1%; in [9], 96%; in [10] it was 92.7%; in [11], 11%; in assay [12] it was 95.4%. In addition, the growth in [13] was 110%; in assay [14] it was 102%; in assay [15], 65.1%; in assay [16] it was 72.2%; in [17], 103%; in [18], 92.3%.

With `COc1ccc(C/C(C)=C(\c2ccc(Cl)cc2)c2ccc(OCCN3CCCC3)cc2)cc1`, the growth in [1] was -14.2% (active); in assay [2], 13.9%; in assay [3], 91.1%; in assay [4], 68.9%; in assay [5] it was 97.7%; in assay [6], 101%. Also, the growth in assay [7] was 69%; in assay [8], 93.1%; in [9], 70.4%; in assay [10], 87.8%; in assay [11], 56.6%; in assay [12] it was 85.5%. Further, the growth in [13] was 89.4%; in assay [14], 75.2%; in assay [15], 35.7%; in assay [16] it was 78.9%; in assay [17] it was 75.6%; in assay [18], 72.1%.

Regarding `CCOC(=O)CC[C@H](NC(=O)c1ccc(N(C)Cc2cnc3nc(N)nc(N)c3n2)c2ccccc12)C(=O)OCC`, the growth in assay [1] was 31.8%; in [2], 23%; in assay [3] it was 23.9%; in [4] it was 55.6%; in assay [5], 91.1%; in [6], 50.7%. Also, the growth was 24.5% in assay [7]; 45.4% in [8]; 58% in [9]; 39.3% in assay [10]; 53.9% in assay [11]; 51.1% in assay [12]. In addition, the growth in assay [13] was 37.4%; in [14], 22%; in [15], 18.4%; in assay [16], 20.4%; in assay [17], 35.6%; in assay [18], 23.8%.

Turning to `O=C1OCC2=C1C(c1ccccc1)c1cc3c(cc1N2CCO)OCCO3` (stereo not drawn), the growth was 19.7% in assay [1]; 27.9% in assay [2]; 32.5% in assay [3]; 37.5% in assay [4]; 31.1% in assay [5]; 22.4% in assay [6]. For the same compound, the growth was 17.8% in assay [7]; -56.3% (active) in assay [8]; -9.64% (active) in assay [9]; -26.8% (active) in assay [10]; 50.5% in assay [11]; 14.1% in [12]. In addition, the growth in assay [13] is -32% (active); in assay [14] it was 21.1%; in [15], 8.47% (active); in assay [16], 6.08% (active); in assay [17], 0.753% (active); in assay [18], 9.35% (active).

With `Cc1ccc(C)c2c1sc1nc(N3CCOCC3)c(C#N)c(=O)n12`, the growth in assay [1] was 63.5%; in assay [2] it was 76.5%; in assay [3], 110%; in assay [4], 95.8%; in assay [5] it was 76.8%; in assay [6] it was 99.4%. In addition, the growth is 55.9% in assay [7]; 89.9% in assay [8]; 76.4% in assay [9]; 92.2% in [10]; 73.4% in [11]; 90.9% in assay [12]. Also, the growth in [13] is 118%; in assay [14], 105%; in assay [15], 51.5%; in [16], 88.6%; in [17], 109%; in assay [18], 63.1%.

With `COC1C(O)CC(OC2CC(OC3CC(O[C@@H]4C(=O)c5c(cc6cc(OC7CC(OC8CC(O)C(O)C(C)O8)C(O)C(C)O7)c(C)c(O)c6c5O)CC4[C@H](OC)[C@@H](O)C(C)=O)OC(C)C3O)OC(C)C2O)OC1C` (stereo partly drawn), the growth is 4.82% (active) in assay [1]; 7.39% (active) in assay [2]; 8.72% (active) in assay [3]; 12% in [4]; 16.9% in assay [5]; 22.2% in assay [6]. Further, the growth was 17.4% in assay [7]; 5.36% (active) in assay [8]; 21.7% in [9]; 68.8% in [10]; 1.23% (active) in assay [11]; -1.59% (active) in assay [12]. For the same compound, the growth in assay [13] was 5.77% (active); in [14], 14.9%; in [15], 4.58% (active); in [16], 4.98% (active); in assay [17], -50% (active); in assay [18], 14.7%.

Take `Cc1nc2ccccc2c(/C=C/c2ccc(F)cc2)c1C(=O)/C=C/c1ccccc1`: the growth in assay [1] is 8.92% (active); in assay [2], 1.46% (active); in [3], 2.09% (active); in [4], -22% (active); in assay [5] it was 36.4%; in assay [6], 56%. Further, the growth in assay [7] is 13.6%; in assay [8], -15.4% (active); in assay [9], 22.4%; in assay [10], 2.57% (active); in assay [11], 10.9%; in assay [12], 30.7%. Moreover, the growth in assay [13] was -9.7% (active); in [14] it was -1.98% (active); in assay [15] it was 11.4%; in assay [16], -69.9% (active); in [17], 22%; in [18], 11.9%.
